Assay [1] in a line: small molecules captured by biotinylated probe aFSTL3 – biochemical, small-molecule microarray, fluorescence 635/667, stem cell growth factor project, primary screen (AID 1064).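 Note: measures binding of the biotinylated anti-FSTL3 antibody to printed compounds.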 Conditions: higher = more signal.
A short description of assay [2]: binders from COS7 lysate, DM2A8 probe, primary screen, torsin A project, cell lysate, small-molecule microarray, fluorescence 635/667 (AID 1065). Conditions: higher = more signal, COS7 lysate expressing mutant human TOR1A.
Assay [3] is described as follows: small molecules captured by biotinylated probe aFGF2 – biochemical, small-molecule microarray, fluorescence 635/667, stem cell growth factor project, primary screen (AID 1067).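 Note: measures binding of biotinylated aFGF2 protein to printed compounds on slides; z-score merges feature fluorescence and signal-to-noise across triplicate slides.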 Conditions: higher = more signal.
Assay [4] can be described thus: small molecules captured by biotinylated probe aFGF10 – biochemical, small-molecule microarray, fluorescence 635/667, stem cell growth factor project, primary screen (AID 1071).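 Note: score merges 667 nm spot intensity and signal to noise from triplicate slides.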 Conditions: higher = more signal.
Assay [5] has as its target Neurogenic locus notch homolog protein 2 (Homo sapiens) (UniProt Q04721). In words: small molecules binding Notch2 protein – biochemical, small-molecule microarray, 635 nm fluorescence, stem cell growth factors, primary screen (AID 1073). Conditions: higher = more signal.
Assay [6] deals with Pro-neuregulin-1, membrane-bound isoform (Homo sapiens) (UniProt Q02297). In words: small molecules binding neuregulin-1 protein – biochemical, small-molecule microarray, fluorescence 635/667, psychiatric disease protein project, primary screen (AID 1075).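 Note: score combines 667 nm spot fluorescence with signal to noise.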 Conditions: NRG1 binding, 635 nm fluorescence, higher = more signal.
Assay [7] relates to Neuregulin-1 EGF-like domain. In words: small molecules binding NRG1 EGF domain – biochemical, small-molecule microarray, 635 nm fluorescence, primary screen (AID 1081).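 Note: binding of the protein to compounds printed on small-molecule microarray slides.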 Conditions: higher = more signal.
The nature of assay [8]: FRG1 expression reporter modulators in myotubes – cell-based, C2C12 myotubes, firefly/Renilla luciferase, luminescence, FRG1 inhibition for FSHD, primary screen (AID 1084). Conditions: FRG1 promoter luciferase, higher = more signal, called active from +8 up or from −8 down.
A short description of assay [9]: small molecules captured by biotinylated probe aFST – biochemical, small-molecule microarray, fluorescence 635/667, stem cell growth factor project, primary screen (AID 1086).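 Note: score merges 667 nm fluorescence with signal-to-noise of each printed compound spot.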 Conditions: higher = more signal.
Assay [10] in a line: binders of probe aHhip on microarray, primary screen, stem cell growth factor project, biochemical, small-molecule microarray, fluorescence 635/667 (AID 1087).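 Note: score merges spot fluorescence at 667nm with spot signal to noise ratio.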 Conditions: higher = more signal.
In assay [11] the test system is PRMT1 (protein arginine N-methyltransferase 1). The assay is described as follows: small molecules binding arginine methyltransferase PRMT1 – biochemical, small-molecule microarray, 635 nm fluorescence, primary screen (AID 1088).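 Note: binding of Prmt1 protein to compounds spotted on small-molecule microarray slides.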 Conditions: higher = more signal.
A short description of assay [12]: growth effects on S. cerevisiae YJM789 – YJM789 clinical isolate, OD600, 24 h, basal, primary screen (AID 1089).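 Note: growth of clinical yeast isolate S. cerevisiae YJM 789 seeded 1000 cells per well; test concentration not given here.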 Conditions: higher = more signal, called active from +8 up or from −8 down.
A short description of assay [13]: S. pombe growth modifiers, basal conditions – strain 972, OD600, 24 h, no modulator, primary screen (AID 1090).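 Note: basal condition with compound alone and no growth modifier present; test concentration not given here.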 Conditions: S. pombe 972 growth, higher = more signal, called active from +8 up or from −8 down.
A short description of assay [14]: budding yeast growth modifiers under rapamycin – strain BY4716, OD600, 96 h, primary screen (AID 1091). Note: test concentration not given here. Conditions: S. cerevisiae BY4716 + rapamycin, higher = more signal, called active from +8 up or from −8 down.
The target of assay [15] is Torsin-1A-interacting protein 2 (Homo sapiens) (UniProt Q8NFQ8). The assay is described as follows: small molecules binding lysate-expressed LULL1 – cell lysate, human LULL1 lysate, 635/667 nm fluorescence, primary screen (AID 1092).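 Note: probe is lysate of COS7 cells overexpressing human LULL1; score merges per-feature 667 nm fluorescence with signal-to-noise.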 Conditions: small-molecule microarray, hLULL1 lysate binding, 635 nm fluorescence; higher = more signal.
Assay [16] is described as follows: optical density change of DRC41 E. coli – strain DRC41, OD650, 24 h, E. coli filamentation project, primary screen (AID 1093).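 Note: MC1000 strain lacking acrAB efflux and sulA so SOS filamentation is blocked; test concentration not given here.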 Conditions: E. coli DRC41 growth, higher = more signal, called active from +8 up or from −8 down.
The nature of assay [17]: probe aLefty2 binding to arrayed compounds – biochemical, biotinylated probe, 635/667 nm fluorescence, primary screen (AID 1094).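 Note: score merges spot fluorescence near 667 nm with spot signal-to-noise ratio.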 Conditions: small-molecule microarray, higher = more signal.
In assay [18] the test system is Noggin (protein binding on small-molecule microarray). In words: small molecules binding Noggin protein – biochemical, 635/667 nm fluorescence, primary screen (AID 1095).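 Note: score merges 667 nm feature fluorescence with signal to noise over triplicate slides.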 Conditions: 635 nm fluorescence, higher = more signal.
Assay [19] deals with Neurogenic locus notch homolog protein 3 (Homo sapiens) (UniProt Q9UM47). In words: small molecules binding NOTCH3 protein – biochemical, 635/667 nm fluorescence, primary screen (AID 1096). Conditions: small-molecule microarray, 635 nm fluorescence, higher = more signal.
The nature of assay [20]: probe aEGFR binding to arrayed compounds – biochemical, biotinylated probe, 635/667 nm fluorescence, primary screen (AID 1097).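 Note: probe is a biotinylated anti-EGFR antibody binding compounds printed on slides; score combines fluorescence near 667 nm and signal to noise of each spot.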 Conditions: small-molecule microarray, higher = more signal.

Active and inactive are the calls of the source.

Chain of Pro-neuregulin-1, membrane-bound isoform (Homo sapiens) (Q02297 whole entry, looked up, the tested form may be a part, canonical isoform): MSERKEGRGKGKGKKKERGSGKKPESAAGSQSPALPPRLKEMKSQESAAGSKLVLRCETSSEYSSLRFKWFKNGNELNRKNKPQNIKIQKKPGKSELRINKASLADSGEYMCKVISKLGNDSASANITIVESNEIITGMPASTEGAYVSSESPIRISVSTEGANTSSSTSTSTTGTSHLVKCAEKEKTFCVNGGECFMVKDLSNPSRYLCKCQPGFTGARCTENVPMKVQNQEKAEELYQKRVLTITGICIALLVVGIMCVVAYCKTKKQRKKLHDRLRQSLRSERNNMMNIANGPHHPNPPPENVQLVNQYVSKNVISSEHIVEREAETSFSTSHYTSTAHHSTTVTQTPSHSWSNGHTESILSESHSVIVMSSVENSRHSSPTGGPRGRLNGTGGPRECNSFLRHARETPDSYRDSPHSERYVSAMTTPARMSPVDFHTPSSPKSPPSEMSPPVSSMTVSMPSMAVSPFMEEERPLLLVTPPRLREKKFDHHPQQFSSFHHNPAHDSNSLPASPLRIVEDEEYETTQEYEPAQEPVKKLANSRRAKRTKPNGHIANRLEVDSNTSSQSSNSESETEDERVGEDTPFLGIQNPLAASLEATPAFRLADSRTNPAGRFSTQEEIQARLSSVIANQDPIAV
Chain of Neurogenic locus notch homolog protein 2 (Homo sapiens) (Q04721 whole entry, looked up, canonical isoform): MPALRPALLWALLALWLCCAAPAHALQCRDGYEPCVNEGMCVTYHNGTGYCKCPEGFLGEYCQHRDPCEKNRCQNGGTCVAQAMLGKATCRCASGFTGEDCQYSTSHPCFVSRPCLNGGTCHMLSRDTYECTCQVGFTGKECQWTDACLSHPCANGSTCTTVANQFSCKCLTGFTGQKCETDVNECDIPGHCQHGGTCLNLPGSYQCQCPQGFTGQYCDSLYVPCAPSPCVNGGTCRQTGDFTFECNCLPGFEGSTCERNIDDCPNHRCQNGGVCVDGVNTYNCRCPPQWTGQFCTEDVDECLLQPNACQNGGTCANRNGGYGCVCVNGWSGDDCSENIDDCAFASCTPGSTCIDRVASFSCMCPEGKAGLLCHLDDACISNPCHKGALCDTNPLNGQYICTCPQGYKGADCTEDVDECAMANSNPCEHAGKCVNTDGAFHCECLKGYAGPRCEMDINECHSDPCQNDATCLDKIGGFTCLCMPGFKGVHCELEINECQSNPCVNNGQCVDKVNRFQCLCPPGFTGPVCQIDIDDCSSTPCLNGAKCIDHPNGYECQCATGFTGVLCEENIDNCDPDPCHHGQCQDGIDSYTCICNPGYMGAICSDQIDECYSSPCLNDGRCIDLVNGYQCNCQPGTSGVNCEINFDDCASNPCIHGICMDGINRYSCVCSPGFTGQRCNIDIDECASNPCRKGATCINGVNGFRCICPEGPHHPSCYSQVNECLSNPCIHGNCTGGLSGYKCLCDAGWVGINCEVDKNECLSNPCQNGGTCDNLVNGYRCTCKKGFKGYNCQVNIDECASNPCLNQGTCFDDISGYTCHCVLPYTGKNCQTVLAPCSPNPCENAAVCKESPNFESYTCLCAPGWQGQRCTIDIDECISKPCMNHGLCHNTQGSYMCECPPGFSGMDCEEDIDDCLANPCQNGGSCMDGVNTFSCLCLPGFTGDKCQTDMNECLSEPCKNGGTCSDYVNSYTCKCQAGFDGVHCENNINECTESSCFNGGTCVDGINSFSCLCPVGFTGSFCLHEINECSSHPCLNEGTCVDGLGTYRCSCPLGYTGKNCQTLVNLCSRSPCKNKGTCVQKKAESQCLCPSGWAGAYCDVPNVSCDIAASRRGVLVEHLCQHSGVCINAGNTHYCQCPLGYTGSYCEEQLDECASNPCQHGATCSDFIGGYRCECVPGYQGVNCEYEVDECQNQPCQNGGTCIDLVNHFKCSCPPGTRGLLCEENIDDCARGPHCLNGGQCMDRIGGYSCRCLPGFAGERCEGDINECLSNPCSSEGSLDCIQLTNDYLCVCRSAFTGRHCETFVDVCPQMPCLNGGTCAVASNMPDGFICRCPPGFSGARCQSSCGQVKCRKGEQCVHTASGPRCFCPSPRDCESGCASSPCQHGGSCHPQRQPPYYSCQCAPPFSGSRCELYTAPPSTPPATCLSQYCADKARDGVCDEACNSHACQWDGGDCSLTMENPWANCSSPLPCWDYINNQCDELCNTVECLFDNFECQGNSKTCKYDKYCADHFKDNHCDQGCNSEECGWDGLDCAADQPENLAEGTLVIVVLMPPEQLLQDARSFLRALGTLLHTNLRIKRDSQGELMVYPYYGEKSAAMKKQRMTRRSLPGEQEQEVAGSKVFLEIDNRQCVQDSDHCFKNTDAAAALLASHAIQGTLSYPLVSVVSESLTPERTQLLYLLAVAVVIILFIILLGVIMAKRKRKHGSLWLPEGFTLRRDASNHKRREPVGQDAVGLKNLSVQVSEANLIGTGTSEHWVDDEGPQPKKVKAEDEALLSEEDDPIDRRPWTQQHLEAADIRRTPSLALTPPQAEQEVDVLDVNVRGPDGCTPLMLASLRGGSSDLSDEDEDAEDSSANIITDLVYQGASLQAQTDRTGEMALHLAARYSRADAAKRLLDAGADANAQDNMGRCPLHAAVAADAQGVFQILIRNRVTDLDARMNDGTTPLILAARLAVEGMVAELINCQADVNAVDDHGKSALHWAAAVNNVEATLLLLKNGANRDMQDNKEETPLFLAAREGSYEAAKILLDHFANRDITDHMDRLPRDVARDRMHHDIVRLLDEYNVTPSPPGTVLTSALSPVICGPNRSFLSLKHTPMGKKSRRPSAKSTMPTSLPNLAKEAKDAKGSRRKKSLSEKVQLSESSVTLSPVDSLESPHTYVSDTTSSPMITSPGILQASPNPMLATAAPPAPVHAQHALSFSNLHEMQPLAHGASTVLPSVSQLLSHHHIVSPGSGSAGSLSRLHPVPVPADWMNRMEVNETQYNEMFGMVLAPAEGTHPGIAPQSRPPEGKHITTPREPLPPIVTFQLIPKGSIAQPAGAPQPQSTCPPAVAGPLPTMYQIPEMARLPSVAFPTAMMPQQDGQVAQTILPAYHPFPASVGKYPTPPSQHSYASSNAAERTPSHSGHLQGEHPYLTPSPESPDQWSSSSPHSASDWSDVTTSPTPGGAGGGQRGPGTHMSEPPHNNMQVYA
Chain of Torsin-1A-interacting protein 2 (Homo sapiens) (Q8NFQ8 whole entry, looked up): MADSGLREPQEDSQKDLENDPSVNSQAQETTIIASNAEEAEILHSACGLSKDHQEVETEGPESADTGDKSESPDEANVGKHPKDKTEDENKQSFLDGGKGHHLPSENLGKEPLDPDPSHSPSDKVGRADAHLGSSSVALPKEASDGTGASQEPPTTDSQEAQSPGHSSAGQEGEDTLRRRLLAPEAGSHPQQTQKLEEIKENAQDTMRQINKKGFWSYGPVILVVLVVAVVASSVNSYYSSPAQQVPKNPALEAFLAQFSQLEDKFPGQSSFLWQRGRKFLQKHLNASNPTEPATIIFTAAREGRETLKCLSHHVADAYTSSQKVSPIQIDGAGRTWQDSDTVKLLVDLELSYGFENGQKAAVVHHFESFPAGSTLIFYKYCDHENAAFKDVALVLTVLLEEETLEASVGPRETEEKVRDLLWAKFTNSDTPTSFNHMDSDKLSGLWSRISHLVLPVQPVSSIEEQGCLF

As for `COc1ccc([Si](C)(C)[C@H]2[C@H](CCn3cc([C@H](O)c4ccccc4)nn3)O[C@@]3(C(=O)N(Cc4cccc(N5C(=O)c6cccc7cccc5c67)c4)c4ccccc43)[C@@H]2C)cc1`, the composite z-score in assay [1] was 0.582; in [2], -0.17; in [3], -0.158; in assay [4] it was -1.11; in [5] it was -1.65; in [6] it was 0.84. For the same compound, the composite z-score in [7] is 0.251; in [9] it was -0.295; in assay [10], -0.0994; in assay [11], 0.492; in assay [15], 1.28; in assay [17], -0.134. Besides, the composite z-score in [18] is -1.17; in [19], -0.871; in assay [20], -0.21. Besides, the z-score is -0.704 (inactive) in assay [8]; -0.844 (inactive) in assay [12]; 0.723 (inactive) in [13]; 0.635 (inactive) in assay [14]; -0.666 (inactive) in assay [16].
As for `O=C1c2ccccc2[C@](Cc2ccccc2I)(C(=O)NCc2ccccc2)[C@H](c2ccc(CO)cc2)N1C1CCCCC1`, the composite z-score was -0.126 in [1]; 0.106 in [2]; -0.0291 in assay [3]; 0.753 in assay [4]; 1.13 in [5]; 1.76 in assay [6]. Moreover, the composite z-score in assay [7] worked out at 1.27; in assay [9], 0.671; in assay [10], 0.189; in assay [11], 1.27; in assay [15] it was 1.78; in assay [17], 0.117. Also, the composite z-score came out at 1.32 in assay [18], 0.918 in assay [19] and 0.494 in assay [20]. For the same compound, the z-score is -1.6 (inactive) in assay [8]; -0.0116 (inactive) in [12]; -1.32 (inactive) in assay [13]; -0.0677 (inactive) in [14]; -0.403 (inactive) in assay [16].
For `CCOC(=O)C[C@H]1[C@H](OC(=O)c2ccc(-c3ccccc3)cc2)[C@@H](NC(=O)C2CCCCC2)c2cc(OCCCO)ccc2N1C(=O)c1ccccc1`, the composite z-score in assay [1] is -0.539; in assay [2] it was 0.338; in assay [3] it was -0.0344; in assay [4] it was 0.303; in assay [5], 0.425; in assay [6], 0.397. The composite z-score in [7] was 0.337; in assay [9] it was 0.345; in [10] it was 0.103; in assay [11], 0.5; in [15] it was 1.44; in [17] it was -0.13. In addition, the results for the composite z-score in [18], in [19] and in assay [20] were 0.714, 0.855 and -0.113, respectively. The z-score is -0.298 (inactive) in [8]; 0.285 (inactive) in assay [12]; 0.881 (inactive) in [13]; 1.29 (inactive) in assay [14]; -0.964 (inactive) in [16].
As to `COc1cc2c(cc1OC)CN(C(=O)[C@H]1[C@@H]3C(=O)O[C@@H](c4ccccc4)[C@@H](c4ccccc4)N3[C@@H](c3ccc(OCCO)cc3)[C@]13C(=O)Nc1ccc(C#CCCO)cc13)CC2`, the composite z-score in assay [1] was -0.0463; in [2] it was 0.853; in assay [3] it was 0.0746; in [4], 0.844; in [5] it was 1.43; in [6] it was 1.39. The composite z-score in assay [7] is 0.874; in [9], 0.707; in assay [10], 0.305; in [11], 1.54; in [15], 2.87; in [17] it was 0.0448. Further, the composite z-score in [18] was 1.14; in assay [19], 1.06; in assay [20] it was -0.0069. The z-score was -0.0164 (inactive) in assay [8]; 2.48 (inactive) in assay [12]; 1.55 (inactive) in assay [13]; 5.29 (inactive) in assay [14]; 0.314 (inactive) in assay [16].
Take `COc1ccc([Si](C)(C)[C@H]2[C@H](CCn3cc([C@H](O)c4ccccc4)nn3)O[C@@]3(C(=O)N(Cc4ccc(N5CCC5=O)cc4)c4ccccc43)[C@@H]2C)cc1`: the composite z-score in assay [1] was -0.179; in assay [2], 1.16; in assay [3], -0.116; in assay [4] it was 0.368; in [5], 0.176; in [6] it was 0.635. The composite z-score in assay [7] was 0.636; in assay [9] it was 0.247; in assay [10], -0.0237; in assay [11], 1.57; in assay [15], 0.588; in assay [17] it was -0.184. Also, the composite z-score in [18] is 1.05; in [19], 0.698; in [20], -0.0953. The z-score was -2.36 (inactive) in assay [8]; -0.509 (inactive) in [12]; 0.158 (inactive) in assay [13]; 2.14 (inactive) in assay [14]; 1.15 (inactive) in [16].
With `CCOC(=O)C[C@H]1[C@H](OC(=O)c2ccc(C(=O)c3ccccc3)cc2)[C@@H](NC(=O)c2ccc3ccccc3c2)c2cc(OCCCO)ccc2N1C(=O)c1ccccc1`, the composite z-score in [1] is -0.476; in [2], 0.443; in assay [3], -0.0943; in assay [4], 0.757; in assay [5] it was 1.48; in [6] it was 1.01. Besides, the composite z-score in assay [7] is 1.07; in assay [9], 0.355; in [10], -0.0672; in assay [11] it was 1.56; in assay [15], 2.54; in assay [17], 0.0773. Moreover, the composite z-score in assay [18] came out at 0.354; in assay [19], 1.09; in assay [20] it was 0.116. In addition, the z-score in assay [8] was 0.0732 (inactive); in [12] it was -0.79 (inactive); in assay [13] it was -0.681 (inactive); in [14], -0.278 (inactive); in assay [16] it was -0.551 (inactive).

Source of the values: PubChem BioAssay.
